sEH activator – activators of human soluble epoxide hydrolase; purified human sEH enzymatic activity, activator screen; activation, % at 2 µM; hit rate 0.04% among 91,000; P34913; in the data active = activation above about 37%
Target sequence (P34913 whole entry, looked up): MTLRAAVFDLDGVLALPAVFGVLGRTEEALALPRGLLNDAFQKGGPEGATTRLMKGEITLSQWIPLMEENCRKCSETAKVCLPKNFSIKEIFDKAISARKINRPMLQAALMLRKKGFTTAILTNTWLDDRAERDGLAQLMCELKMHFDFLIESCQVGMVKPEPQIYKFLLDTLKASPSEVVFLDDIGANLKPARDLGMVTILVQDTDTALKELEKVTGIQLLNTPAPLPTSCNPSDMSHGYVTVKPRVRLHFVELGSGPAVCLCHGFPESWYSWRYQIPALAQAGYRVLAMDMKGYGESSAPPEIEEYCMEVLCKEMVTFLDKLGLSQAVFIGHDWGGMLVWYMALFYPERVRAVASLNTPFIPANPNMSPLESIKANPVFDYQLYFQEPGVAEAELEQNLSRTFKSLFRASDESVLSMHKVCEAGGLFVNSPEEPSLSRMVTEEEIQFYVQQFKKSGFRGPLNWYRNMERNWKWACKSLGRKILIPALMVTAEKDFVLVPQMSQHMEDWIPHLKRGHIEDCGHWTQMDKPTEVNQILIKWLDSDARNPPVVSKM
Measles CPE – protection of cells from measles virus. Measles virus-infected cells, CPE protection, absorbance. protection (pct of control), % at 4 µM. hit rate 1.5% among 140,000; in the data active = protection mostly above about 24%, no sharp cut-off; inactive = mostly below about 26%
sdo1 growth – sdo1-depleted yeast growth rescue; S. cerevisiae sdo1-depleted JHY4D growth rescue, OD600 30 h; hits give high values; pdr5 snq2 efflux-pump mutant strain; z-score at 10 µM; hit rate 0.21% among 140,000; AID 817;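 active = z-score above 3 at both the 24 hr and the 30 hr optical density reads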;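 also: z-score against mean and SD of all compound wells on the same plate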
sEH inhibitor – soluble epoxide hydrolase (human) inhibition; P34913; recombinant human sEH enzymatic activity assay; inhibition, % at 2 µM; hit rate 0.34% among 91,000; AID 707; in the data active = inhibition above about 80%
Active calls of the source: *; x = no result given. Sampled rows, rich in hits. Any-hit rate of the full collection: about 1.9%.

SMILES | sEH activator | Measles CPE | sdo1 growth | sEH inhibitor
Cn1cnnc1SCC(=O)N1CCc2ccccc21 | 4 | 11 | 1 | -3
Cc1cc(NC(=O)CN2C(=O)CC(c3ccco3)Sc3ccccc32)no1 (configuration not stated) | x | 42* | 0.94 | x
O=C(NCCC1=CCCCC1)c1ccc(Cl)c(S(=O)(=O)N2CCOCC2)c1 | -94 | 1 | -0.78 | 94*
Cc1ccc(S(=O)(=O)N2CCCC(C(=O)NCCC3=CCCCC3)C2)cc1 (configuration not stated) | -82 | 6 | -1.2 | 82*
CN(C)c1ccc(N/C=C/C(=O)C(C)(C)C)cc1 | -11 | 53* | 1.3 | 8
CCC(C)[C@H](NC(=O)NC1CCN(Cc2ccccc2)CC1)C(=O)OC (some centres not stated) | 1 | 7 | 1.3 | 0
O=C(NCc1ccco1)c1ccc(COCC(F)(F)C(F)F)cc1 | 3 | 33* | 0.52 | -4
O=C(Nc1cccn(Cc2c(Cl)cccc2Cl)c1=O)c1ccccc1Cl | 2 | 48* | -0.79 | -5
CCn1nnnc1SCC(=O)N1c2ccccc2Sc2ccccc21 | 1 | 28* | -1 | 4
CCN(CC)S(=O)(=O)c1ccc(C2=NOC3(C2)N(C)c2ccccc2C3(C)C)cc1 (configuration not stated) | x | 38* | 0.14 | x
CS(=O)(=O)N1CCc2cc(-c3csc(NC(=O)C(c4ccccc4)c4ccccc4)n3)ccc21 | -3 | 6 | -1.1 | 4
Cc1cc(NC(=O)CSc2nc3c(sc4ccccc43)c(=O)n2CCCN2CCOCC2)n[nH]1 | 1 | 6 | 1.1 | -2
O=C(Nc1ccccc1Cl)NC1(C(=O)N2CCCC2)CCCCC1 | 16 | 8 | -0.56 | -13
CCOC(=O)CN1C(=O)c2ccccc2C1=O | 8 | 3 | -0.48 | -5
O=C(O)c1ccccc1C(=O)NCc1cccnc1 | -9 | 32* | 0.87 | 9
O=C(OC(C(=O)NCc1cccs1)c1ccccc1F)c1ccco1 (configuration not stated) | -2 | 42* | 0.05 | 1
CN1c2ccccc2C(O)=C(C(=S)Nc2ccc(F)c(Cl)c2)S1(=O)=O | 10 | 41* | 0.94 | -7
CCCCCC(=O)NC(Nc1ccc(S(N)(=O)=O)cc1)C(Cl)(Cl)Cl (configuration not stated) | x | 3 | 0.55 | x
Cc1ccc2c(CC(=O)O)coc2c1 | 7 | 7 | -0.07 | -7
Cc1ccc(NC(=O)ON=C2CCCC2)cc1 | x | 43* | -2 | x
COc1ccc(CNc2nc3nc(C)c(Cl)c(=O)n3[nH]2)cc1OC | 8 | 22 | -0.23 | -8
COc1ccc(NS(=O)(=O)c2ccc(NS(C)(=O)=O)cc2)cc1 | 24 | 4 | -0.01 | -26
COCCCNC(=O)CS(=O)Cc1nc(-c2cccc(OC)c2)oc1C (configuration not stated) | 15 | 39* | 0.1 | -14
COC(=O)[C@@H](NC(=O)Nc1ccc(S(N)(=O)=O)cc1)C(C)C | x | 31* | 1.5 | x
Cc1nn(-c2ccccc2)c(N)c1Sc1ccccc1[N+](=O)[O-] | x | 46* | -0.88 | x
SMILES | sEH activator | Measles CPE | sdo1 growth | sEH inhibitor
O=[N+]([O-])c1ccc(N2CCN(c3ccccc3O)CC2)c(Cl)c1 | x | 8 | -1.1 | x
CCCOC(=O)CN1C(=O)c2ccccc2C1=O | 6 | 20* | 0.74 | -6
CCSc1ncc(/C=N/Nc2ccc([N+](=O)[O-])cc2)n1C | 4 | 7 | -0.89 | -6
Cc1cc(SCC(=O)Nc2cccc(S(=O)(=O)NC3=NCCCCC3)c2)c(C)cc1Br | x | 28* | 0.53 | x
Cc1ccc(CSc2ncnc3c2cnn3-c2ccccc2)cc1 | x | 2 | -0.19 | x
Cc1ccc(NC(=O)COC(=O)c2csc3c2CCC(C)C3)cc1S(=O)(=O)N1CCCCC1 (configuration not stated) | x | 4 | -0.46 | x
O=C(c1ccc(N2CCOCC2)cc1)c1cccs1 | -2 | 26 | 0.04 | 2
Cc1c(NC(=O)c2noc(C(C)C)c2[N+](=O)[O-])c(=O)n(-c2ccccc2)n1C | 2 | 29* | 0.55 | -5
COc1ccc2nc(C)cc(N3CC(C)OC(C)C3)c2c1 (configuration not stated) | 29 | 27* | 0.67 | -32
CCc1c(C)sc(NC(=O)C2CC2c2ccccc2)c1C(N)=O (configuration not stated) | -2 | 38* | -1.3 | 0
CC1(C)CC(=O)C(=Cc2cn(-c3ccccc3)nc2-c2ccc(Cl)cc2)C(=O)C1 | -17 | 12 | -0.02 | 19
Cc1ccc(-n2nc3c(Cl)nnc(C)c3c2C)cc1 | x | 19 | -0.16 | x
Cc1cccc(C)c1NC(=O)CSc1nnc(CCCCCNC(=O)OC(C)(C)C)o1 | 6 | 18 | -0.19 | -6
